Measured values taken from PubChem BioAssay (EPA / NIEHS).
Results filed as inconclusive are left out. Activity calls are given as the source filed them. Rule for the calls, unless noted: active = hit-call score of the fitted dose curve at least 0.9, where 1 is the maximum; inactive = score below 0.9.

Columns and labels:
[1] = ATG_NFI_CIS: Attagene CIS-FACTORIAL HepG2 Assay for human Nuclear Factor I (NFI) (AID 2282989); conditions: HepG2 cis-regulatory reporter, NFI response element transcription; actives raise or lower the signal
How it was run: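 HepG2, transient MRTU, 24 h exposure; RNA→cDNA→PCR→FAM label→HpaI→CE fluorescence. Bidirectional fit, DMSO = baseline.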

[2] = ATG_NF_kB_CIS: Attagene CIS-FACTORIAL HepG2 Assay for human Nuclear Factor Kappa B (NF-kB) (AID 2282991); conditions: HepG2 Attagene cis-factorial NF-kB reporter mRNA; actives raise or lower the signal
How it was run: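 DMSO served as negative control and baseline for bidirectional curve fitting. Transiently transfected HepG2 cells were dosed for 24 h, then reporter transcripts were measured by RT-PCR with capillary electrophoresis detection.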

[3] = ATG_NRF2_ARE_CIS: Attagene CIS-FACTORIAL HepG2 Assay for human Nuclear Factor Erythroid 2 Related Factor 2 (NFR2) response to Antioxidant Response Elements (ARE) (AID 2282992); conditions: HepG2 Attagene ARE/NRF2 reporter, transcription factor activity; actives raise or lower the signal;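 for AC50: reporter mRNA level measured by RT-PCR and capillary electrophoresis fluorescence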
How it was run: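 Readout: reporter mRNA quantified by RT-PCR plus FAM-labelled primer extension, HpaI digestion and capillary electrophoresis, 24 h after dosing transfected HepG2 cells. Gain or loss of signal is fitted bidirectionally against DMSO baseline.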

[4] = ATG_Oct_MLP_CIS: Attagene CIS-FACTORIAL HepG2 Assay for human Octamer-Binding Transcription Factor (Oct) (AID 2282993); conditions: HepG2 Attagene cis-factorial Oct reporter, mRNA; actives raise or lower the signal
How it was run: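 Multiplexed cis-reporter assay in human liver HepG2 cells, 24 h incubation. Reporter RNA amplified and labelled, then resolved by capillary electrophoresis; DMSO serves as negative control and baseline.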

[5] = BSK_3C_TissueFactor: BioMAP Diversity Plus: 3C Assay for Tissue Factor Biomarker Activity (AID 2282997); conditions: BioMAP 3C HUVEC, tissue factor biomarker readout; actives raise or lower the signal
How it was run: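 HUVEC, 3C system, 24 h post-dose; Tissue Factor by ELISA; bidirectional fit vs DMSO baseline.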

[6] = BSK_3C_uPAR: BioMAP Diversity Plus: 3C Assay for Urokinase-type plasminogen activator receptor (uPAR) Biomarker Activity (AID 2282998); conditions: BioMAP 3C HUVEC, uPAR biomarker ELISA; actives raise or lower the signal
How it was run: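 Dose primary human umbilical vein endothelial cells, incubate 24 h, measure cell-surface uPAR by ELISA, then fit the signal in both directions against the DMSO negative control.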

[7] = BSK_3C_VCAM1: BioMAP Diversity Plus: 3C Assay for Vascular cell adhesion molecule 1 (VCAM1) Biomarker Activity (AID 2282999); conditions: BioMAP 3C HUVEC, VCAM1 ELISA, cytokine-stimulated; actives raise or lower the signal
How it was run: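 Vascular primary endothelium (human umbilical vein) was exposed to chemicals and assayed 24 h later. VCAM-1 levels came from ELISA, with DMSO serving as baseline for bidirectional fitting.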

[8] = BSK_4H_Eotaxin3: BioMAP Diversity Plus: 4H Assay for Eotaxin 3 Biomarker Activity (AID 2283000); conditions: primary human endothelial cells (HUVEC); actives raise or lower the signal;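 for outcome: CCL26 protein level quantified by ELISA in parallel with SRB cytotoxicity check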
How it was run: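 Readout is Eotaxin-3 (CCL26) level by ELISA in primary human umbilical vein endothelial cells harvested 24 h after chemical exposure; activity fitted in both directions against DMSO control.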

[9] = target: human Peroxisome Proliferator-activated Receptor delta (PPARd), PPARD (gene 5467) (UniProt Q03181); test: ATG_PPARd_TRANS: Attagene TRANS-FACTORIAL HepG2 Assay for human Peroxisome Proliferator-activated Receptor delta (PPARd) (AID 2283002; active = hit-call score of the fitted dose curve at least 0.9, where 1 is the maximum)
How it was run: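 Multiplexed trans-activation format: HepG2 liver cells expressing exogenous NR-Gal4 chimeras and GAL4-UAS reporters were exposed for 24 h. Reporter mRNA was detected by RT-PCR with capillary electrophoresis fluorescence; activity fitted as gain of signal relative to DMSO.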

[10] = read-out: Intercellular Adhesion Molecule 1 (ICAM1), ICAM1 (gene 3383); test: BSK_3C_ICAM1: BioMAP Diversity Plus: 3C Assay for Intercellular Adhesion Molecule 1 (ICAM1) Biomarker Activity (AID 2283003); conditions: primary human endothelial cells (HUVEC); actives raise or lower the signal
How it was run: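 Using DMSO as baseline, bidirectional curve fitting was applied to ICAM-1 ELISA signals from HUVEC in the 3C system, measured 24 h after compound addition.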

[11] = BSK_3C_Proliferation: Cell Proliferation Assessment in the BioMAP Diversity Plus: 3C Assay (AID 2283006); conditions: primary human endothelial cells (HUVEC);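 for AC50: potency may reflect either rise or fall in cell number versus DMSO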
How it was run: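 Measured here: sulforhodamine B (0.1%) staining of TCA-fixed sub-confluent umbilical vein endothelial cultures 48 h post-dosing, absorbance 560 nm. DMSO served as negative control and baseline; both signal gain and loss were modelled.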

[12] = target: Peroxisome proliferator-activated receptor gamma (Homo sapiens) (UniProt P37231); test: ATG_PPARg_TRANS: Attagene TRANS-FACTORIAL HepG2 Assay for human Peroxisome Proliferator-activated Receptor-gamma (PPARg) (AID 2283007; active = hit-call score of the fitted dose curve at least 0.9, where 1 is the maximum)
How it was run: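 Chimeric NR-Gal4 transactivation is measured in transiently transfected HepG2 cells by reporter mRNA induction at 24 h. Detection uses RT-PCR with fluorescent labelling and capillary electrophoresis; DMSO defines baseline.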

[13] = target: Nuclear receptor subfamily 1 group I member 2 (Homo sapiens) (UniProt O75469); test: ATG_PXR_TRANS: Attagene TRANS-FACTORIAL HepG2 Assay for human Pregnane X Receptor (PXR) (AID 2283008; active = hit-call score of the fitted dose curve at least 0.9, where 1 is the maximum)
How it was run: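 Trans-factorial format: exogenous NR-Gal4 fusion activity, not endogenous factor, in transfected human HepG2 liver cells. After 24 h dosing, RNA isolated, reverse-transcribed, amplified and resolved by capillary electrophoresis; induction scored versus DMSO.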

[14] = target: Cellular tumor antigen p53 (Homo sapiens) (UniProt P04637); test: ATG_p53_CIS: Attagene CIS-FACTORIAL HepG2 Assay for human p53 Transcription Factor (AID 2282994); conditions: HepG2 p53 cis-element reporter, Attagene mRNA; actives raise or lower the signal
How it was run: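 Read-out: reporter mRNA by RT-PCR plus capillary electrophoresis with fluorescence detection. Human HepG2 liver cells carried transfected multi-reporter cis-element constructs, dosed 24 h. Gain or loss of signal fitted bidirectionally against DMSO control.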

[15] = target: human Peroxisome Proliferator-activated Receptor alpha (PPARa), PPARA (gene 5465) (UniProt Q07869); test: ATG_PPARa_TRANS: Attagene TRANS-FACTORIAL HepG2 Assay for human Peroxisome Proliferator-activated Receptor alpha (PPARa) (AID 2283001; active = hit-call score of the fitted dose curve at least 0.9, where 1 is the maximum;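 for AC50: potency for gain of reporter signal over DMSO so agonist or activator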)
How it was run: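 Exposure: 24 h, transiently transfected HepG2 cells. Endpoint: GAL4-UAS reporter mRNA, RT-PCR with capillary electrophoresis fluorescence. Baseline: DMSO; increases fitted.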

[16] = target: human Retinoic Acid Receptor beta (RARb), RARB (gene 5915) (UniProt P10826); test: ATG_RARb_TRANS: Attagene TRANS-FACTORIAL HepG2 Assay for human Retinoic Acid Receptor beta (AID 2283004; active = hit-call score of the fitted dose curve at least 0.9, where 1 is the maximum)
How it was run: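 Readout is reporter mRNA induction: RNA reverse-transcribed, PCR-amplified, FAM-labelled, HpaI-cut and resolved by capillary electrophoresis. Transiently transfected HepG2 cells carrying exogenous NR–Gal4 chimeras were dosed for 24 h; activity fitted upward relative to DMSO.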

[17] = target: human RAR-related Orphan Receptor beta (RORb), RORB (gene 6096) (UniProt Q92753); test: ATG_RORb_TRANS: Attagene TRANS-FACTORIAL HepG2 Assay for human RAR-related Orphan Receptor beta (RORb) (AID 2283010; active = hit-call score of the fitted dose curve at least 0.9, where 1 is the maximum)
How it was run: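 Multiplexed transcription-factor reporter assay: HepG2 cells transiently carrying NR-Gal4/GAL4-UAS constructs, 24 h treatment, mRNA quantified by RT-PCR plus capillary electrophoresis fluorescence; activity scored as induction over DMSO.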

[18] = target: Retinoic acid receptor alpha (Homo sapiens) (UniProt P10276); test: ATG_RARa_TRANS: Attagene TRANS-FACTORIAL HepG2 Assay for human Retinoic Acid Receptor alpha (RARa) (AID 2283005; active = hit-call score of the fitted dose curve at least 0.9, where 1 is the maximum)
How it was run: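 HepG2 cells transiently transfected with multiple reporter units expressing chimeric RARα-GAL4 fusion, with GAL4-UAS-driven reporters. After 24 h compound exposure, reporter mRNA induction quantified by RT-PCR and capillary electrophoresis with fluorescent labeling; gain-of-signal fitted relative to DMSO control.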

Chain of Peroxisome proliferator-activated receptor gamma (Homo sapiens) (P37231 whole entry, looked up, the tested form may be a part): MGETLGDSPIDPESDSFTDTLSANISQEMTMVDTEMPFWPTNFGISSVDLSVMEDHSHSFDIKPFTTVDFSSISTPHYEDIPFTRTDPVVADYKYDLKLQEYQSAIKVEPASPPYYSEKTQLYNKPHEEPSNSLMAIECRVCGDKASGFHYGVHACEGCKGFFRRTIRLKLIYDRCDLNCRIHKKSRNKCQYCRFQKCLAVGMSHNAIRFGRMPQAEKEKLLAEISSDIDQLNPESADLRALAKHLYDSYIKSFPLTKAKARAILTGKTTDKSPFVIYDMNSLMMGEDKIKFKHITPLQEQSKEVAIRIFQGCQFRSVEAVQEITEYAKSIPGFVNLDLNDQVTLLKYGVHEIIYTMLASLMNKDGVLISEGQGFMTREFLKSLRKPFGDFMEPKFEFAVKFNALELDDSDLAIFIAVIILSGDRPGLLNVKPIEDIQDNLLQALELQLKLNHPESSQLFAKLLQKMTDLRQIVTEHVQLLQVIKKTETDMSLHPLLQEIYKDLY
Chain of Cellular tumor antigen p53 (Homo sapiens) (P04637 whole entry, looked up): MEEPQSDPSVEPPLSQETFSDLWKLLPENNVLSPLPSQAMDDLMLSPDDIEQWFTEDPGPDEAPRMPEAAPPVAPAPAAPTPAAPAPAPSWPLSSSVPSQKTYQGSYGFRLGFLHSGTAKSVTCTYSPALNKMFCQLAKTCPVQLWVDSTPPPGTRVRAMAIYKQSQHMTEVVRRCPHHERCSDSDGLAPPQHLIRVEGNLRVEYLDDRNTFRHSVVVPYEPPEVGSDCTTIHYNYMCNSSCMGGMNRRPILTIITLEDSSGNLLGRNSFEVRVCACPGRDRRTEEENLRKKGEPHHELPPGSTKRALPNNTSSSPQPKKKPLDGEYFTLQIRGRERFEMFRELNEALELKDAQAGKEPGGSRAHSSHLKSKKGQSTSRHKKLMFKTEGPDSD
Chain of human Peroxisome Proliferator-activated Receptor delta (PPARd), PPARD (gene 5467) (Q03181 whole entry, looked up, the tested form may be a part): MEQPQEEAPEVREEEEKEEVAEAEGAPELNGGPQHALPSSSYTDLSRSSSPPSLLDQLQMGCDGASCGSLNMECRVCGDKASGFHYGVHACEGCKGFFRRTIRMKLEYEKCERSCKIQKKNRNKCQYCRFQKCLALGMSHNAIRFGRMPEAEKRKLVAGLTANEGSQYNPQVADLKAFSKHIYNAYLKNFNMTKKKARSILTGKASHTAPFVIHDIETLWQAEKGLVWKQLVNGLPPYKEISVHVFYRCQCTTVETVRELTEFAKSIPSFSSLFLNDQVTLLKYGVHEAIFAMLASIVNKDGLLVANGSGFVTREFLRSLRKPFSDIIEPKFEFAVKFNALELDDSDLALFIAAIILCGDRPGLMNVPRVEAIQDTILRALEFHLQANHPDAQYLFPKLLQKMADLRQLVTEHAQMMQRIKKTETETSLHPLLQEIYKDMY
Chain of human Retinoic Acid Receptor beta (RARb), RARB (gene 5915) (P10826 whole entry, looked up, the tested form may be a part): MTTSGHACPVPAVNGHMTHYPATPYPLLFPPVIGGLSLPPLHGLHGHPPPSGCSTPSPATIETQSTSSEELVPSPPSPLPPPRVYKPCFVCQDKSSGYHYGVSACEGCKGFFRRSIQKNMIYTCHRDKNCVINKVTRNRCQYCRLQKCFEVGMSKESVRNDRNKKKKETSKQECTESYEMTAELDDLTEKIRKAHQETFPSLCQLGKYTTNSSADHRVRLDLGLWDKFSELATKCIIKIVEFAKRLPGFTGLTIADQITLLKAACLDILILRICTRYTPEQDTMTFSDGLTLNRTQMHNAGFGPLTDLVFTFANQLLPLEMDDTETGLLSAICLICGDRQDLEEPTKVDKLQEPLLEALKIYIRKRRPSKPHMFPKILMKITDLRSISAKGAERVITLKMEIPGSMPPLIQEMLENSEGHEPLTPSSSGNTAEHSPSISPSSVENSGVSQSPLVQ
Chain of Nuclear receptor subfamily 1 group I member 2 (Homo sapiens) (O75469 whole entry, looked up, the tested form may be a part): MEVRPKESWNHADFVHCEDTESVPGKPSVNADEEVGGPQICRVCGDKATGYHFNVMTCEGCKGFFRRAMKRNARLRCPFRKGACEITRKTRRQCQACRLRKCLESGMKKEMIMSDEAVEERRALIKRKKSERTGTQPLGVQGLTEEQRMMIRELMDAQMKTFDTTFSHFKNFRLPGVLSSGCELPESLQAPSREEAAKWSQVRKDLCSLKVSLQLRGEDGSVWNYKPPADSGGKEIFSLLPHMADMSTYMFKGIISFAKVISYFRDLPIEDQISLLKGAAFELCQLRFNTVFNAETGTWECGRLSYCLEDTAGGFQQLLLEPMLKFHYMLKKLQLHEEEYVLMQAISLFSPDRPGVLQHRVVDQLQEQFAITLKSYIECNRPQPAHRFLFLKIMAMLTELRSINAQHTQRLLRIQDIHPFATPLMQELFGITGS
Chain of human Peroxisome Proliferator-activated Receptor alpha (PPARa), PPARA (gene 5465) (Q07869 whole entry, looked up, the tested form may be a part): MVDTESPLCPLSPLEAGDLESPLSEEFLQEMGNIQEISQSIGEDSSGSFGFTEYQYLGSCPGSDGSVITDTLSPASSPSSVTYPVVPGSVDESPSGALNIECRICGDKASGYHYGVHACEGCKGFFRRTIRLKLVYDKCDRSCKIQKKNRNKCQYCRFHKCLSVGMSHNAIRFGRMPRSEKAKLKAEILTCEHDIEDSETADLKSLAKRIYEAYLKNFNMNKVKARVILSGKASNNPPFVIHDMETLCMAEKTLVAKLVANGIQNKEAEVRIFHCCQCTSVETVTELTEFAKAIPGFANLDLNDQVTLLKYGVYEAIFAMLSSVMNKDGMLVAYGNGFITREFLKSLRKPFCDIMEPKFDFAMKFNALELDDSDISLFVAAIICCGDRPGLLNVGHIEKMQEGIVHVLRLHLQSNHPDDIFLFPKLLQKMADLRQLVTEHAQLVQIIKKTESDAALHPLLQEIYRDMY
Chain of human RAR-related Orphan Receptor beta (RORb), RORB (gene 6096) (Q92753 whole entry, looked up, the tested form may be a part): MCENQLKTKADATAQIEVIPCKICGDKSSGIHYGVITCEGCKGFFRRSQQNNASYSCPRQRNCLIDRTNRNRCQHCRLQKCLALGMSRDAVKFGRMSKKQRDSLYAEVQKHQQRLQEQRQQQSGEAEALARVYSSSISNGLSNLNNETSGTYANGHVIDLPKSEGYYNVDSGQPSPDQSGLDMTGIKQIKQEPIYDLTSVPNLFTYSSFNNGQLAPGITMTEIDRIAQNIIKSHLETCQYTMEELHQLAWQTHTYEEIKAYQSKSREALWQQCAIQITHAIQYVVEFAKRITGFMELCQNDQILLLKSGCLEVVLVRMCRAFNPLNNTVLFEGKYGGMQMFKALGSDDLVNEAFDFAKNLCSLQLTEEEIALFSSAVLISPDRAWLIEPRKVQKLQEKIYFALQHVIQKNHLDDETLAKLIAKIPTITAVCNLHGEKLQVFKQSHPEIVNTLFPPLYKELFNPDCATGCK
Chain of Retinoic acid receptor alpha (Homo sapiens) (P10276 whole entry, looked up, the tested form may be a part): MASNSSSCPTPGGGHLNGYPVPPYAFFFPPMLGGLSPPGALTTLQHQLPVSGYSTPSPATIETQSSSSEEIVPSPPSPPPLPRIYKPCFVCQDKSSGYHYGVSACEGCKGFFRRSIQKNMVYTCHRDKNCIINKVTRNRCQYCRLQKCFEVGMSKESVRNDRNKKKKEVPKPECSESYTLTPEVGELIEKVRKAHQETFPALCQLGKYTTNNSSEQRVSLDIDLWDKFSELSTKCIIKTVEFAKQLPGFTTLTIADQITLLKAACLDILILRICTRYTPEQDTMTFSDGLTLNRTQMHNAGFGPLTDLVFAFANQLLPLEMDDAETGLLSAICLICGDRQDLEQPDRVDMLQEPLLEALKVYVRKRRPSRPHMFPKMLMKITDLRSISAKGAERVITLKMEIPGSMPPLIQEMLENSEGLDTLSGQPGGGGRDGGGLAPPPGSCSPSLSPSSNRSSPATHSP

c1ccc2sc(SN(C3CCCCC3)C3CCCCC3)nc2c1
outcome [1]: inactive | outcome [2]: inactive | outcome [3]: inactive | outcome [4]: inactive | outcome [5]: inactive | AC50 [6]: 7.59 µM (active) | outcome [7]: inactive | outcome [8]: inactive | outcome [9]: inactive | outcome [10]: inactive | AC50 [11]: 8.86 µM (active) | outcome [12]: inactive | AC50 [13]: 0.629 µM (active)

CCOC(=S)SSC(=S)OCC
outcome [1]: inactive | outcome [3]: inactive | outcome [4]: inactive | outcome [14]: inactive | outcome [12]: inactive

CC(C)c1cccc(O)c1
outcome [1]: inactive | outcome [2]: inactive | outcome [3]: inactive | outcome [4]: inactive | outcome [14]: inactive | outcome [15]: inactive | outcome [9]: inactive | outcome [13]: inactive

CCCCCCCCCCCCCC(=O)O
outcome [1]: inactive | AC50 [3]: 65.5 µM (active) | outcome [4]: inactive | outcome [14]: inactive | AC50 [15]: 27.9 µM (active) | outcome [12]: inactive | outcome [13]: inactive

C=CC(=O)OCC(O)COc1ccccc1 (stereo not drawn)
outcome [1]: inactive | AC50 [2]: 55.7 µM (active) | outcome [4]: inactive | outcome [14]: inactive | AC50 [15]: 17.3 µM (active) | outcome [9]: inactive | AC50 [12]: 3.66 µM (active) | AC50 [13]: 61 µM (active)

CC1(C)CCC(C)(C)c2cc(C(=O)Nc3ccc(C(=O)O)cc3)ccc21
outcome [1]: inactive | outcome [2]: inactive | outcome [3]: inactive | AC50 [4]: 100 µM (active) | AC50 [14]: 55.1 µM (active) | outcome [15]: inactive | outcome [9]: inactive | outcome [16]: inactive | AC50 [12]: 100 µM (active)

O=S(=O)(O)c1cccc2c(S(=O)(=O)O)cccc12
outcome [1]: inactive | outcome [2]: inactive | outcome [3]: inactive | outcome [4]: inactive | outcome [14]: inactive | outcome [15]: inactive | outcome [9]: inactive | outcome [16]: inactive

NNc1nc(-c2ccc(N)cc2)cs1
outcome [1]: inactive | outcome [2]: inactive | outcome [4]: inactive | outcome [14]: inactive | outcome [15]: inactive | outcome [9]: inactive | outcome [12]: inactive | outcome [13]: inactive | outcome [17]: inactive

CCCCCCCCCCCCCCCC(=O)O
outcome [1]: inactive | outcome [2]: inactive | outcome [3]: inactive | outcome [4]: inactive | outcome [14]: inactive | AC50 [15]: 26.5 µM (active) | outcome [16]: inactive | outcome [18]: inactive | outcome [12]: inactive

CCCCC/C=C/C=C/C=O
outcome [1]: inactive | outcome [2]: inactive | AC50 [3]: 40.6 µM (active) | outcome [14]: inactive | AC50 [6]: 31.5 µM (active) | AC50 [7]: 29.3 µM (active) | AC50 [8]: 29.9 µM (active) | outcome [9]: inactive | AC50 [10]: 32.8 µM (active) | AC50 [11]: 20 µM (active) | outcome [13]: inactive | outcome [17]: inactive

NC(=O)Nc1ccc(Cl)cc1
outcome [1]: inactive | outcome [2]: inactive | outcome [3]: inactive | outcome [4]: inactive | outcome [14]: inactive | outcome [15]: inactive | outcome [9]: inactive | outcome [12]: inactive | outcome [13]: inactive

CC(CCO)CCc1ccccc1 (stereo not drawn)
outcome [1]: inactive | outcome [2]: inactive | outcome [3]: inactive | outcome [4]: inactive | outcome [14]: inactive | outcome [15]: inactive | outcome [9]: inactive | outcome [12]: inactive | AC50 [13]: 48.2 µM (active)

CCC(=O)/C=C/C1C(C)=CCCC1(C)C (stereo not drawn)
outcome [1]: inactive | AC50 [3]: 40.4 µM (active) | outcome [4]: inactive | outcome [14]: inactive | outcome [15]: inactive | outcome [9]: inactive | AC50 [12]: 21.4 µM (active) | AC50 [13]: 3.77 µM (active)

COC(=O)c1ccc(C)cc1
outcome [1]: inactive | outcome [3]: inactive | outcome [14]: inactive | outcome [6]: inactive | outcome [7]: inactive | outcome [8]: inactive | outcome [10]: inactive | outcome [11]: inactive | AC50 [13]: 9.06 µM (active)
